Bioassay records as filed in PubChem.
This is a sample that favours compounds with a hit; in the whole collection about 0.81% have one here.
C-LANA FP – inhibitors of KSHV C-LANA binding to DNA, primary screen, biochemical, fluorescence polarization, FAM-LBS DNA, MBP-C-LANA, single point; Kaposi's sarcoma herpesvirus LANA C-terminal domain (residues 932-1162) DNA binding; inhibition, % at 9 µM; 340,000 compounds, 0.078% hits; AID 504423, 2011;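 active = highest replicate inhibition at or above 60% at 9 µM, even if other replicates fall short; inactive = all replicates below 60% inhibition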
IDE cell activ – human IDE activators in live cells, primary screen, fluorescence polarization, HEK cells, FAbeta-B substrate | FAbeta-B cleavage; 0% vehicle, 100% cell-free pure enzyme wells | activation, % at 5.96 µM | 340,000 compounds, 0.073% hits | AID 493087, 2011;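 active = activation above the mean of all tested compounds plus 3 SD, set per screening campaign, cut at about 17% in these data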
Keap1-Nrf2 PPI – Keap1-Nrf2 protein-protein interaction inhibitors, primary screen, biochemical, fluorescence polarization, single point; 340,000 compounds, 0.15% hits; Kelch-like ECH-associated protein 1 (Homo sapiens), Q14145; Keap1 Kelch-Nrf2 peptide fluorescence polarization, 1536-well; inhibition, % at 9.4 µM; in the data active = inhibition above about 12%;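 note: human Keap1 Kelch domain with fluorescein labeled Nrf2 9mer peptide probe; higher means more block of Keap1 binding to Nrf2 peptide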
RTF Ca sens inh – cardiac RTF calcium sensitivity inhibitors, primary screen, biochemical, IANBD-TnC fluorescence, EC70 calcium. IANBD-labeled cardiac RTF, Ca2+ fluorescence. AID 493244, 2011. inhibition, % at 7.15 µM. 340,000 compounds, 0.12% hits. Troponin I, cardiac muscle (Homo sapiens) + Troponin T, cardiac muscle (Homo sapiens) + …;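 active = inhibition above the mean inhibition of all tested compounds plus 3 SD, cut at about 17% in these data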;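 note: assay run at fixed EC70 calcium of 1.6 mM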
IDE cell inh – human IDE inhibitors in live cells, primary screen, fluorescence polarization, HEK cells, FAbetaB substrate. Insulin-degrading enzyme (Homo sapiens), P14735. FAbetaB cleavage. inhibition, % at 5.59 µM. 320,000 compounds, 0.41% hits. AID 434962, 2010;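 active = percent inhibition above the average of all tested compounds plus 3 SD, set per screening campaign, cut at about 16% in these data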;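 note: IDE supplied by intact live HEK cells; FP after avidin binding of uncleaved biotin substrate so inhibition keeps polarization high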
RTF Ca sens act – cardiac RTF calcium sensitivity activators, primary screen, biochemical, IANBD-TnC fluorescence, EC20 calcium; IANBD-labeled TnC RTF fluorescence at EC20 calcium; 0% EC20 calcium, 100% full calcium; 340,000 compounds, 0.24% hits; Troponin I, cardiac muscle (Homo sapiens) + Troponin T, cardiac muscle (Homo sapiens) + …; activation, % at 7.2 µM;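 active = activation above the mean over all tested compounds plus 3 SD, cut at about 30% in these data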;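 note: rise in fluorescence read as greater calcium sensitivity of cardiac thin filaments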
Keap1 TSA – Keap1 Kelch domain binders by thermal stabilisation, dose response, biophysical, thermal shift, RT-PCR instrument, cherry-pick. delta Tm; hits give high values. shares compounds with Keap1-Nrf2 PPI. AID 651823, 2012. max delta Tm, degrees C. 400 compounds, 8% hits; in the data active = max delta Tm above about 0.48 degrees C
Dye-only ctr – Sypro Orange dye melt without protein, dose response, artefact control for Keap1-Nrf2 interaction inhibitor project, biochemical, thermal shift counterscreen, cherry-pick; shares compounds with Keap1-Nrf2 PPI; Sypro Orange dye-only thermal melt, no protein, delta Tm; top dose 26 µM; delta Tm, degrees C (test concentration not listed); 140 tested, under 10 active; AID 651858, 2012;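 active = at highest dose tested, delta Tm positive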
Numbers stand for hits; – = inactive; · = not tested or not shown; + = active, no number.

SMILES	C-LANA FP	IDE cell activ	Keap1-Nrf2 PPI	RTF Ca sens inh	IDE cell inh	RTF Ca sens act	Keap1 TSA	others
COc1cc(NS(=O)(=O)c2ccc(NC(=S)NC(=O)/C=C/c3ccco3)cc2)ncn1	–	–	17	–	·	–	0.83
CCCCC1OC23CCCCC2C(C#N)(C(=N)O3)C1(C#N)C#N (stereo not drawn)	–	–	19.9	–	–	–	–
COc1ccc2nc3ccccc3[n+]([O-])c2c1	–	–	39	–	·	–	–
Cc1cc(=O)c2c([nH]1)c(C)cc1[nH]c(C)c(C)c12	–	–	24.7	–	–	–	–	Dye-only ctr=–
CCOC(=O)C1CCCN(C2=NC(=O)/C(=C/c3ccc(OC)cc3)S2)C1 (stereo not drawn)	–	–	–	–	–	–	·
CCOc1ccccc1C=C1SC(=S)NC1=O	–	–	37	–	·	–	–
COc1cccc2c1C(=O)c1c(O)c3c(c(O)c1C2=O)CC(O)(C(C)=O)CC3OC1CC(N(C)C)C(O)C(C)O1 (stereo not drawn)	117.3	–	+	–	·	190.0	–
Cc1ccc(Cn2c(=N)c(C(=O)NC3CCCC3)cc3c(=O)n4ccccc4nc32)cc1	–	–	15.6	–	–	–	–	Dye-only ctr=–
COc1ccccc1CNC(=O)c1ccccc1NS(C)(=O)=O	–	–	21	–	–	–	–
COc1ccc(NC(=O)c2ccc(NC3=NC4CS(=O)(=O)CC4S3)cc2)cc1 (stereo not drawn)	–	–	–	–	–	–	·
CN(CC(=O)Nc1cc(C(F)(F)F)ccc1-n1cncn1)Cc1ccccc1N1CCOCC1	–	–	41	–	·	–	–	Dye-only ctr=–
COc1ccc(Br)cc1C(=O)NC(=S)Nc1c(C)n(C)n(-c2ccccc2)c1=O	–	–	–	–	–	–	·
COC(=O)c1ccc(CN2CCCC(C(=O)c3ccccc3OC)C2)cc1 (stereo not drawn)	–	–	–	–	–	–	·
CC(C)Cc1nnc(NC(=O)CCC(=O)N2CCN(c3ccccn3)CC2)s1	–	–	–	–	–	–	·
COc1cc(/C=C/C(=O)O)cc(S(=O)(=O)Nc2ccc3c(c2)CCC3)c1OC	–	–	–	–	–	–	·
CCC(=O)c1cn(CC(=O)Nc2ccc(OC)cc2)c2ccccc12	–	–	55	–	–	–	–
COc1ccc(NS(=O)(=O)c2ccc(NC(=O)c3ccc(N(C)S(C)(=O)=O)cc3)cc2)c(OC)c1	–	–	–	–	–	–	·
COCCCn1c(C)nnc1SCC(=O)Nc1ccc(C(C)=O)cc1	–	–	–	–	–	–	·
CCc1ccc(OCC(=O)NNC(=O)C2CCC2)cc1	–	–	–	–	–	–	·
O=C(C[n+]1ccccc1)c1ccc(-c2ccccc2)cc1	–	–	–	–	–	–	·
CCSc1ncc(Cl)c(C(=O)Nc2ccccc2OC)n1	–	–	22.9	–	–	–	–
CN1CCN(C2=C(Cl)C(=O)c3ccccc3C2=O)CC1	–	–	–	–	·	–	·
Fc1ccccc1NC(=S)N(CCCN1CCOCC1)Cc1cccnc1	–	–	–	–	–	–	·
